Inconclusive results are not listed. Values without a mark were called inactive. Calls of active or inactive are those of the source. Calls come from the whole dose curve; as a rule, active = well fitted inhibition curve with a large enough effect; inconclusive = small, poorly fitted or top-dose-only effect; inactive = no such curve, though single readings can be large or run the other way.
test system: Zika virus NS2B-NS3 protease (unlinked complex); experiment: Primary screen GU Rhodamine qHTS for Zika virus inhibitors: Unlinked NS2B-NS3 protease assay (AID 1347159); settings: Recombinant ZIKV NS2B-NS3 protease, Rhodamine110 substrate fluorescence; series mostly up to 107 µM; activity change, negative = inhibition: at the top concentration; note: nearly all actives have a fitted effect of over 60% in size
In short: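 Unlinked NS2B/NS3, 25 nM; Rhod110 peptide, 1.5 microM; compounds, up to 114 microM. Reaction run 15 min at RT in 10 mM Tris-HCl pH 8.0, 0.01% Tween 20; kinetic fluorescence change fitted with a 4-parameter Hill model.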
% is set by controls: 0 for no effect and ±100 for the full control effect.

SMILES	activity change, negative = inhibition [%]
C=C1C(=O)OC2C(OC(=O)C=C(C)C)C(C)=C3C(=O)C=C(C)C3C(O)C12 (centres undefined)	7.27
COCc1c(Cl)ccc2c1CC[C@H]2c1ncc[nH]1	5.07
COC(=O)CC1OC(C)C2=C(O)c3c(O)cccc3C(=O)C23OC13 (centres undefined)	-16.7
CC[C@@H](C)Nc1cc(C(=O)NC2CC3CC[C@@H](C2)N3c2ccc(C(=O)C3CC3)cn2)c(C)cc1C(N)=O (some centres undefined)	-8.83
O=C(NCCCNc1nc(Nc2cccc(CN3CCOCC3)c2)ncc1C1CC1)C1CCC1	18.1

test system: Zika virus NS2B-NS3 protease (linked construct); experiment: Primary screen NINDS Rhodamine qHTS for Zika virus inhibitors (AID 1347160); settings: purified NS2B-NS3 protease, Rhodamine110 substrate fluorescence; series mostly up to 57.1 µM; activity change, negative = inhibition: at the top concentration; note: nearly all actives have a fitted effect of over 55% in size; note: potency is the fitted concentration of half-maximal effect
In short: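 Single-chain NS2B-NS3 protease, 25 nM, pH 8.0; compounds preincubated 15 min. Activity: Rhodamine110 release from 1.5 microM substrate over 15 min, room temperature, data fitted to 4-parameter Hill.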

SMILES	outcome	activity change, negative = inhibition	Potency
COc1ccccc1S(=O)(=O)Nc1ccc2c(c1)CN(C)C(=O)N2	inactive	–	–
CC(=O)O[C@@H]1[C@@H](O)[C@H](O[C@@H]2[C@@H](O)[C@@H](O)[C@H](O[C@H]3[C@H](O[C@H]4[C@H](O[C@H]5CC[C@@]6(C)C(CC[C@]7(C)C6CC=C6[C@@H]8CC(C)(C)CC[C@]8(C(=O)O)CC[C@]67C)[C@]5(C)CO)O[C@H](CO)[C@@H](O)[C@@H]4O)OC[C@@H](O)[C@@H]3O)O[C@H]2C)OC[C@H]1O (some centres undefined)	inactive [at 15.1 µM]	–	–
Cc1nc(NC(=O)N2CCCC2C(N)=O)sc1-c1ccnc(C(C)(C)C(F)(F)F)c1 (centres undefined)	–	12.7%	–
Nc1c(S(=O)(=O)c2ccccc2)c2nc3ccccc3nc2n1-c1ccc(F)cc1	–	-4.6%	–
CN1CCc2cc3c(cc2C(=O)Cc2cc4c(cc2C1)OCO4)OCO3	–	11.1% [at 33.1 µM]	–
Cn1sc(=O)n(Cc2ccccc2)c1=O	–	9.66%	–
CC1(CO)CC2C(O)C3=C(CC(C)(O)C2C1)C(=O)OC3 (centres undefined)	–	-5.2%	–
C[C@@H]1CC[C@]2(C(=O)O)CC[C@]3(C)C(=CCC4[C@@]5(C)CC[C@H](O)[C@](C)(C(=O)O)C5CC[C@]43C)C2[C@]1(C)O (some centres undefined)	–	-5.02% [at 33.1 µM]	–
O=c1[nH]c([C@@H]2CCCN2)nc2c1oc1ccc(Cl)cc12	inactive	–	–
COc1ccc2nc(-c3cc(OC)c(OC)c(OC)c3)cc(C(=O)NCC(=O)Nc3ccc(C(C)=O)cc3)c2c1	inactive	–	–
CCCCCCCCC(=O)N[C@H](CN1CCCC1)[C@H](O)c1ccc2c(c1)OCCO2	–	127%	–
COC(=O)c1ccc(N2CCN(C)CC2)c(NC(=O)c2cccc(OC)c2)c1	–	-23.8%	–
COc1cc(N2CCOCC2)ccc1NC(=O)c1csc(-c2cccnc2)n1	inactive	–	–
C=C1CC[C@@H]2[C@](C)(CO)[C@H](O)CC[C@@]2(C)[C@@H]1C/C=C1/C(=O)OCC1OC(=O)/C(=C/CO)C(O)C[C@@H]1C(=C)CC[C@@H]2[C@](C)(CO)[C@H](O)CC[C@]21C (some centres undefined)	inactive [at 15.1 µM]	–	–
O=C(NNc1nc2cc(F)ccc2n2cccc12)c1cnccn1	–	5.55%	–
C=C1/C(=C/C=C2\CCC[C@]3(C)[C@@H]([C@H](C)CC[C@@H](O)C(C)(C)O)CC[C@@H]23)C[C@@H](O)C[C@@H]1O	inactive	–	–
COc1cc2c(cc1-c1c(C)noc1C)ncc1[nH]c(=O)n(C(C)c3ccccn3)c12 (centres undefined)	–	8.93%	–
CNC(=O)COC(=O)N1CCC(CCc2ccc(Cl)cc2)CC1	–	-3.81%	–
COc1ccc(CCc2nc3c(C)c(-c4c(C)noc4C)c(C)cc3n2CCN2CCOCC2)cc1	–	0.847%	–
C=C(C)C1CC(O)C(C)C12CC(O)C1(C)OC1C2O (centres undefined)	–	15.9%	–

SMILES	outcome	activity change, negative = inhibition	Potency
CC[C@@H]1C[C@]1(NC(=O)[C@@H]1C[C@@H]2CN1C(=O)[C@H](C(C)(C)C)NC(=O)OCC(C)(C)CCCCc1cccc3c1CN(C3)C(=O)O2)C(=O)NS(=O)(=O)C1CC1	–	–	22.4 µM (active)
COc1ccc2[nH]c(=O)c3c(c2c1)OC(C)(C)C=C3	–	-0.413%	–
COc1cc(-c2cn(C3CCc4c(F)cccc4N(CC(F)(F)F)C3=O)nn2)ccc1-n1cnc(C)c1 (centres undefined)	inactive	–	–
CC1=CC2/C=C(\C)CCC(O)C/C=C/C(=O)OC23C(=O)NC(CC(C)C)C3C1C (centres undefined)	–	3.57% [at 33.1 µM]	–
O=C(NCCCN1CCC2(CC1)OCc1ccccc12)[C@H]1CCCN1Cc1ccccc1	inactive; activator	–	–
O=C(Nc1nc2cc(C(F)(F)F)cc(NC3CC3)n2n1)c1cccnc1	–	-9.03%	–
O=C(Nc1nnc(-c2ccc3c(c2)OCCO3)o1)C1CCCCC1	–	43.4%	–
COC(=O)c1sccc1S(=O)(=O)Nc1ccc(Nc2ccccc2)cc1OC	–	21.7%	–
NC(=O)c1cnc(N[C@@H]2CCCC[C@H]2N)nc1Nc1cccc(-n2nccn2)c1	–	11%	–
COC1CC(O[C@H]2CC[C@]3(C)C4CC[C@@]5(C)C(=O)[C@]4(CC[C@@H]3C2)CC[C@@H]5C2=CC(=O)OC2)OC(C)C1OC1OC(COC2OC(CO)C(O)C(O)C2O)C(O)C(O)C1O (some centres undefined)	–	18.9% [at 15.1 µM]	–
CN[C@@H]1[C@H](O[C@H]2[C@H](O[C@@H]3[C@@H](O)[C@H](O)[C@@H](N=C(N)N)[C@H](O)[C@H]3N=C(N)N)O[C@@H](C)[C@]2(O)CO)O[C@@H](CO)[C@H](O)[C@H]1O	–	38%	–
OC1CCC(Nc2nc(-c3ccccc3)nc3[nH]ccc23)CC1 (centres undefined)	inactive	–	–
CC(=O)c1ccc2c(c1)[C@H](NC(=O)c1ccc(F)c(Cl)c1)[C@H](O)C(C)(C)O2	inactive	–	–
O=C(Nc1ccc(Cl)cc1)C1CCCN(C(=O)c2cccc(-c3ccco3)c2)C1 (centres undefined)	–	9.21%	–
C=C1C(=O)OC2C(OC(=O)C=C(C)C)C(C)=C3C(=O)C=C(C)C3C(O)C12 (centres undefined)	–	20.9% [at 33.1 µM]	–
COCc1c(Cl)ccc2c1CC[C@H]2c1ncc[nH]1	–	40.4%	–
COC(=O)CC1OC(C)C2=C(O)c3c(O)cccc3C(=O)C23OC13 (centres undefined)	–	-16.2% [at 33.1 µM]	–
CC[C@@H](C)Nc1cc(C(=O)NC2CC3CC[C@@H](C2)N3c2ccc(C(=O)C3CC3)cn2)c(C)cc1C(N)=O (some centres undefined)	–	-16.5%	–
O=C(NCCCNc1nc(Nc2cccc(CN3CCOCC3)c2)ncc1C1CC1)C1CCC1	–	54.7%	–

Reference: PubChem BioAssay (NCATS)
